Hit rate of the full screen: of about 310,000 compounds, about 14,000 (4.5%) showed an effect of 50% or more. Effects have a minus sign here. This excerpt belongs to a sample that is enriched for strong results.
Molecular target: human ether-à-go-go-related gene (hERG) potassium channel (human, UniProt Q12809)
Test: primary screen, population patch clamp on CHO cells stably expressing hERG; higher = less effect of the substance
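Note: peak tail current of the secondary pulse compared with the same well before compound.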

Sequence of human ether-à-go-go-related gene (hERG) potassium channel (Q12809 whole entry, looked up): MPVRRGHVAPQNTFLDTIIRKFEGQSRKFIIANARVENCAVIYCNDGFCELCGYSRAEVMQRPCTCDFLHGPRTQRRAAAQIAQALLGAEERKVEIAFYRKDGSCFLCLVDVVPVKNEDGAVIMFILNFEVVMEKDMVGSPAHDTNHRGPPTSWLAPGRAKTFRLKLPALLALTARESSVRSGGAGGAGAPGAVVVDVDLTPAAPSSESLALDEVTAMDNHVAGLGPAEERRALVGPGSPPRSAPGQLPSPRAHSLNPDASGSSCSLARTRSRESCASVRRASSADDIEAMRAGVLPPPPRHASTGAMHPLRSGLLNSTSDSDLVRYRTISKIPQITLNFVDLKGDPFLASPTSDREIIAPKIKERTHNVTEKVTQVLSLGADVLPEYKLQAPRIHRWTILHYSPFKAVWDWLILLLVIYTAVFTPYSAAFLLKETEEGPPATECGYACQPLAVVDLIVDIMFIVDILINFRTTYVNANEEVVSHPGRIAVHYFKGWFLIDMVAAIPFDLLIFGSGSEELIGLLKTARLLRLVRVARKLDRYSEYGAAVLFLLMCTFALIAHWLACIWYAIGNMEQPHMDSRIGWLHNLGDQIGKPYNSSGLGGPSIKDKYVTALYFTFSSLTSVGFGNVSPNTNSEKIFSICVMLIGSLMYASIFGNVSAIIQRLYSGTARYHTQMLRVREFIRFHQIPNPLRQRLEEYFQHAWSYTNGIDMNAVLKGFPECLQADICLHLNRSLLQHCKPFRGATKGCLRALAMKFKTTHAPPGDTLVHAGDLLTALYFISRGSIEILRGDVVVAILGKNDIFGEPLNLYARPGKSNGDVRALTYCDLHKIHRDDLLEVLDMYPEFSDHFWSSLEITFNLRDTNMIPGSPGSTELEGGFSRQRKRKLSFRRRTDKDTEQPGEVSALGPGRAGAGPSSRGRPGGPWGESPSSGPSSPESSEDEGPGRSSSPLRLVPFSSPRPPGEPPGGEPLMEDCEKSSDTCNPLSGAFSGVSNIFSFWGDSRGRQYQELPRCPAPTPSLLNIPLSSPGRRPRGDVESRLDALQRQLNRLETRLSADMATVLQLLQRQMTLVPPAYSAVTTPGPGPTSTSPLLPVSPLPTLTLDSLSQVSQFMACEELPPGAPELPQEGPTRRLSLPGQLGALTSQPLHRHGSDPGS

Compound	hERG current change (%, negative = inhibition) at 10uM [%]
CCOC(=O)c1cn(CC)c2ccc(S(=O)(=O)N3CC(C)CC(C)C3)cc2c1=O (stereo not drawn)	-21.7
O=C(CCNC(=O)c1ccc(Br)cc1)Nc1cccc(S(=O)(=O)N2CCCC2)c1	-32.7
O=c1c2cc([N+](=O)[O-])ccc2nc(CN2CCN(c3ccccn3)CC2)n1-c1ccccc1F	-28.3
COc1ccc(CCNC(=O)c2ccc3ccccc3n2)cc1	-5.65
O=C(CCn1c(=O)[nH]c2ccccc2c1=O)N1CCN(c2cccc(C(F)(F)F)c2)CC1	-43
Cc1occc1-c1nnc(SCC(=O)c2ccc(Cl)cc2)n1CC1CCCO1 (stereo not drawn)	-65.1
COc1cc(CNc2nnnn2C)ccc1OCc1c(F)cccc1Cl	0.756
CCOc1ccc(C(=O)NC(C(=O)NCC(c2cccs2)N(C)C)C(C)C)cc1 (stereo not drawn)	-19.8
C/C(=N/NC(=O)CN1CCN(Cc2ccccc2)CC1)c1ccc([N+](=O)[O-])cc1	-76.5
COC(=O)Cn1ccc2cc(S(=O)(=O)N3CCCCC3)ccc21	-8.73
CCn1nc(C)c(CN2CCC(n3nccc3NC(=O)Cc3ccccc3)CC2)c1C	6.57
CCOC(=O)c1[nH]ncc1CN1CCCC(C(=O)c2ccc(SC)cc2)C1 (stereo not drawn)	-73
COC(=O)c1ccc(CSc2nc3cc(Cl)ccc3s2)o1	9.32
O=C(O)c1ccccc1NCCO	33.8
COC(=O)c1cc(S(=O)(=O)NCc2ccccc2Cl)c[nH]1	17.1
O=C1OCCN1C(=O)[C@H]1[C@H](c2ccc([N+](=O)[O-])cc2)C(c2cccc(Cl)c2)=NN1c1ccccc1	5.99
Cc1cc(O)c(NC(=O)c2ccc(Br)o2)cc1C	-7.04
COC(=O)C1=NN(C(=O)c2ccc(C)cc2)C(O)(c2ccc(Cl)cc2)C1 (stereo not drawn)	-31.2
N=c1c(S(=O)(=O)c2ccc(Cl)cc2)cc2c(=O)n3ccccc3nc2n1CCc1ccccc1	4.68
Cc1ccc2c(CC(=O)OCc3cc(=O)n4c(n3)sc3ccccc34)coc2c1	5.05
COc1ccc(Cl)cc1NS(=O)(=O)N1CCOCC1	6.86
CC(=O)Nc1cccc(N/C(N)=N/c2nc(C)cc(C)n2)c1	4.87
CC(=NCCCn1ccnc1)c1c(O)n(-c2ccccc2)c(=O)[nH]c1=O	5.91

Compound	hERG current change (%, negative = inhibition) at 10uM [%]
COC(=O)c1c(C)n(-c2ccc(C)cc2)c2ccc(O)cc12	-3.54
CCN1CCN(c2c(C(=O)c3ccc(OC)cc3)cnc3ccccc23)CC1	-80.3
C/C(=N\Nc1cc(N2CCOCC2)nc(C)n1)c1cccc([N+](=O)[O-])c1	-60.4
CCOC(=O)C1CCCN(S(=O)(=O)c2ccc(C)cc2)C1 (stereo not drawn)	-2.86
COc1ccc(-c2nnc(SCC(=O)NCc3cccs3)n2C(C)C)cc1	-35.8
CC1(C)CC(=O)C(C=NCCN2CCN(C(=O)Cc3ccc(Cl)cc3)CC2)=C(O)C1	-62
Cc1nnc(SCC(=O)Nc2cccc(Cl)c2)n1CC1CCCO1 (stereo not drawn)	-7.41
CN(C(=S)Nc1ccc(SC(F)F)cc1)C(c1ccccc1)c1ccccc1	-0.128
CC(C)N(Cc1cn[nH]c1-c1ccc(-c2ccccc2)cc1)Cc1nccn1C	-71.9
Cc1noc(/C=C/N(C)C)c1S(=O)(=O)N1CCCC(C(=O)NC2CCCCC2C)C1 (stereo not drawn)	-25.5
CCOC(=O)c1cc(-c2ccc(N3CCOCC3)cc2)nn1-c1ccccc1C(=O)O	5.59
O=C(NNC(=S)NCc1ccc(Cl)cc1)c1ccc2c(c1)OCO2	6.73
COc1cc2c(cc1OC)C(c1cccs1)N(C(=S)NC(C)C)CC2 (stereo not drawn)	-40
CC(=O)c1ccc(N2CCN(CC(O)COC(c3ccccc3)c3ccccc3)CC2)cc1 (stereo not drawn)	-66.5
CC(C(=O)NCc1ccccc1)N1CCN(c2ccc(F)cc2)CC1 (stereo not drawn)	-18.9
COc1cccc(-c2nnc(SCC(=O)OC(C)C)n2Cc2ccco2)c1	-15.3
COc1ccc(-n2c(C)cc(C(=O)CSc3nnc(-c4ccoc4C)n3C)c2C)cc1	-31.1
Cc1ccc(NCc2nnc(SCC(=O)Nc3nnc(C)s3)n2C)cc1	-1.72
CCCCNC(=O)N(O)C1N(CCCC)C(=O)N(CC(=O)OC)C1(C)C (stereo not drawn)	20
O=C(COc1ccc(Br)cc1)N1CCN(Cc2c[nH]c3ccccc23)CC1.O=C(O)C(=O)O	-57.9
Cc1cc(C(=O)Nc2sc(C)c(C)c2C#N)c(C)o1	20.6
O=C(CN1CCN(Cc2ccc(Cl)cc2)CC1)N1CCc2ccccc21	-67.5

Reference: PMC4336329 (PLoS ONE, 2015)
